This is a sample that favours compounds with a hit; in the whole collection about 19% have one here.
AMA1 RON2 block – inhibitors of Plasmodium falciparum AMA1-RON2 interaction; AlphaScreen AMA1-biotinylated RON2 peptide binding; Potency, µM (doses to about 58.2 µM), inactives show at the top dose activity change, negative = inhibition, actives largely listed as inhibitors; 360,000 compounds, 0.2% hits;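 further: potency means the concentration at half of the fitted maximal effect; 0% = vehicle wells and -100% = peptide control; nearly all actives have a fitted effect of over 45% in size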
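AMA1 (3D7) with his tag at 25 nM final met compounds first, then biotinylated RON2 peptide at 25 nM; detection used donor plus acceptor beads, 10 µg/mL apiece, read by AlphaScreen after 30 min at room temperature.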
Pf growth 96h – P. falciparum growth inhibition at 96 hour, primary screen for plastid delayed-death inhibitors. Potency, µM (series often up to 28.7 µM), inactives show at the top dose activity change, negative = inhibition, hits mostly inhibitors. P. falciparum luciferase reporter growth, 96 h. 320,000 compounds, 6.9% hits. AID 504834; further: potency means the concentration at half of the fitted maximal effect; on the % scale 0 is the no-effect control and ±100 the full control effect
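Parasite growth measured via integrated firefly luciferase reporter in P. falciparum. Infected erythrocytes at 2% hematocrit, 0.05% parasitemia final were treated 96 hours at 37 C under 5% CO2, and luminescence was read.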
Pf growth 48h – P. falciparum growth inhibition at 48 hours (one generation). AID 504832. Potency, µM (series often up to 28.7 µM), inactives show at the highest dose activity change, negative = inhibition, most hits filed as inhibitors. P. falciparum luciferase growth in erythrocytes, 48 h. 310,000 compounds, 5.9% hits; further: potency means the concentration at half of the fitted maximal effect; on the % scale 0 is the no-effect control and ±100 the full control effect
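Parasite viability was followed by luminescence of a genomically integrated firefly luciferase. Cultures held 0.1% parasitemia at 2% hematocrit (final), incubated under 5% CO2 at 37 C.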
CHX counter-1 – counter-screen for Shiga toxin inhibitors: cycloheximide protein synthesis inhibition; 300,000 compounds, 12% hits; cell reporter, cycloheximide protein synthesis inhibition counterscreen; max response, %; AID 2314; in the data active means max response mostly above about 13%, no sharp cut-off; inactive means mostly below about 14%; further: read at 38.3 µM for the half of the compounds with a filed dose; 0% is about no effect
Shiga toxin inh – inhibitors of Shiga toxin in Vero cells | Vero cells, Shiga toxin protein synthesis inhibition reporter | inhibition, % at 38.7 µM | 290,000 compounds, 9.2% hits | AID 2315; in the data active means inhibition mostly above about 28%, no sharp cut-off; inactive means mostly below about 43%; further: 0% is about no effect
SARS PLpro yeast – SARS-CoV PLP inhibition in yeast; 330,000 compounds, 0.19% hits; Potency, µM (highest dose often 32.9 µM), for the others: top-dose activity, positive = growth rescue, actives largely listed as activators; AID 485353; S. cerevisiae expressing SARS-CoV PLpro, growth rescue; calls by dose curve; further: potency means the concentration at half of the fitted maximal effect; 0% is about no effect; nearly all actives have a fitted effect of over 55% in size
CHX counter-2 – protein synthesis counter-screen activity for Shiga toxin hits | Cycloheximide counterscreen, protein synthesis reporter, Shiga toxin assay | 510 compounds, 3% hits | Potency, µM (series often up to 38.3 µM), for the others: top-dose activity (activation), hits mostly activators | shares compounds with Shiga toxin inh; calls by dose curve; further: potency means the concentration at half of the fitted maximal effect; 0% is about no effect
Starred values were filed as active, the others as inactive. Unless noted, the call rests on the fitted dose curve; in most records, active means well fitted curve in the direction sought with a large enough effect; inconclusive means small, poorly fitted or top-dose-only effect, or another doubt; inactive means no such curve, though single readings can be large; an effect the other way counts as inactive or inconclusive.

Results for CCCCN(CC)C(=O)C1CCC(=O)N(c2ccc(OC)cc2)C1c1ccc(OC)c(OC)c1 (stereo not drawn) ?
AMA1 RON2 block: 1.9%

How did CCN(CC)CCCOc1ccc(C)cc1Br do in these assays?
AMA1 RON2 block: 10.6%; Pf growth 96h: inconclusive; CHX counter-1: 5.9; Shiga toxin inh: 8.7; SARS PLpro yeast: 4.1%

Results for COc1ccc(NC(=O)COC(=O)Cn2nnc3ccccc32)cc1 ?
AMA1 RON2 block: 0.0%; Pf growth 96h: 39.7%; Pf growth 48h: 21.0%; CHX counter-1: -4.4; Shiga toxin inh: -6.4; SARS PLpro yeast: -0.8%

How did COc1cc(CN2CCN(CC#Cc3ccccc3)CC2CCO)cc(OC)c1 (stereo not drawn) do in these assays?
AMA1 RON2 block: 1.1%; Pf growth 96h: inconclusive; Pf growth 48h: -14.7%; CHX counter-1: 7.6; Shiga toxin inh: 20.5*; SARS PLpro yeast: 0.4%; CHX counter-2: -0.9%

How did Cc1ccccc1-c1nnc(SCC(=O)Nc2cccnc2Cl)o1 do in these assays?
AMA1 RON2 block: 15.0%; SARS PLpro yeast: 3.8%

Results for Cc1cccc(C)c1NC1=NC2(CCCCC2)N=C(N)N1 ?
AMA1 RON2 block: -11.6%; Pf growth 96h: 95.4%; Pf growth 48h: inconclusive; CHX counter-1: -4.0; Shiga toxin inh: -10.0; SARS PLpro yeast: 6.9%

What do the screens show for `Nc1cc(N)nc(SCC(=O)Nc2ccc(Br)cc2Cl)n1`?
AMA1 RON2 block: -11.4%; Pf growth 48h: 26.4%; CHX counter-1: 13.7; Shiga toxin inh: 48.0*; SARS PLpro yeast: -2.4%; CHX counter-2: inconclusive

What do the screens show for `CCCc1cc(=O)oc2cc(C)cc(OCC(=O)NCc3ccccn3)c12`?
AMA1 RON2 block: -9.3%; Pf growth 96h: 2.62µM*; Pf growth 48h: inconclusive; CHX counter-1: 12.3; Shiga toxin inh: 122.4*; SARS PLpro yeast: 0.6%; CHX counter-2: -2.9%

What do the screens show for `CCCC(=O)Nc1cnc(NC(=O)c2cccc(F)c2)cc1C`?
AMA1 RON2 block: 52.0%; Pf growth 48h: 37.1%; CHX counter-1: 3.6; Shiga toxin inh: 66.8*; SARS PLpro yeast: -12.6%; CHX counter-2: 1.59µM*

What do the screens show for `C=CCNc1sc(C(=O)c2ccccc2)c(N)c1-c1nc2ccccc2s1`?
AMA1 RON2 block: -18.9%; Pf growth 96h: inconclusive; Pf growth 48h: inconclusive; CHX counter-1: 12.9; Shiga toxin inh: 73.3*; SARS PLpro yeast: 2.4%; CHX counter-2: inconclusive

Results for Cc1ccc(C)c(S(=O)(=O)/N=C2\C=C(NS(=O)(=O)c3ccccc3)C(=O)c3ccccc32)c1 ?
AMA1 RON2 block: -22.2%; Pf growth 96h: inconclusive; Pf growth 48h: inconclusive; CHX counter-1: -3.6; Shiga toxin inh: -7.4; SARS PLpro yeast: -6.8%

Results for O=C(Cn1ncc2c(=O)oc3ccccc3c21)N(Cc1ccco1)C1CCCCC1 ?
AMA1 RON2 block: -2.2%; Pf growth 96h: inconclusive; Pf growth 48h: 2.6%; CHX counter-1: 1.0; Shiga toxin inh: 47.6*; SARS PLpro yeast: 6.7%; CHX counter-2: -2.4%

What do the screens show for `O=C(CSc1nnc(-c2ccccn2)o1)Nc1ccccc1C(F)(F)F`?
AMA1 RON2 block: 62.6%; Pf growth 96h: 2.1%; Pf growth 48h: 94.4%; CHX counter-1: 5.8; Shiga toxin inh: 63.1*; SARS PLpro yeast: -4.6%; CHX counter-2: 4.1%

What do the screens show for `O=C(Nc1ccc2oc(-c3ccccc3)nc2c1)c1ccc2c(c1)OCCO2`?
AMA1 RON2 block: -1.1%; Pf growth 96h: 100.7%; Pf growth 48h: 8.4%; CHX counter-1: 14.7; Shiga toxin inh: 42.9*; SARS PLpro yeast: -2.5%; CHX counter-2: inconclusive

What do the screens show for `O=C1OCCN1C(=O)[C@H]1[C@H](c2ccc([N+](=O)[O-])cc2)C(c2ccc(F)cc2)=NN1c1ccc(Br)cc1`?
AMA1 RON2 block: -0.8%; CHX counter-1: 17.7; Shiga toxin inh: inactive; SARS PLpro yeast: 18.1%

Assay outcomes (PubChem BioAssay)
